Unmarked numbers belong to inactive results. Inconclusive results are not listed. The source made the active and inactive calls. Unless noted, calls come from the whole dose curve; as a rule, active = well fitted curve in the direction sought with a large enough effect in the repeat runs; inconclusive = weak or mixed curves; inactive = no such curve, though single readings can be large; an effect the other way counts as inactive or inconclusive.

Experiment [1] can be described thus: qHTS assay to identify small molecule agonists of the estrogen receptor alpha (ER-alpha) signaling pathway in the presence of an antagonist - cell viability counter screen (AID 1259386). Note: series mostly up to about 92 µM; nearly all actives have a fitted effect of over 30% in size. The method in brief:
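Compounds tested at 15 concentrations for 22 h at 37C alongside 10.0nM (final) ICI-182,780 antagonist, in VM7Luc4E2 cells grown in phenol red-free, charcoal-stripped medium. Viability read by CellTiter-Fluor fluorescence after 1 h reagent incubation.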

Experiment [2] concerns the target Progesterone receptor (Homo sapiens) (UniProt P06401). The experiment is described as follows: qHTS assay to identify small molecule agonists of the progesterone receptor (PR) signaling pathway (AID 1346784; calls by dose curve; note: nearly all actives have a fitted effect of over 30% in size). The method in brief:
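PR-UAS-bla HEK 293T cells (beta-lactamase reporter under UAS) in 2% charcoal-stripped FBS, dosed with 23 nL compound after 6 hr, incubated 16hr at 37C. LiveBLAzer B/G FRET substrate added, fluorescence read after 2 hours.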
In general terms: qHTS replaces the single test concentration by a dilution series.

A short description of experiment [3]: qHTS assay to identify small molecule agonists of the progesterone receptor (PR) signaling pathway - cell viability counter screen (AID 1346799; calls by dose curve; note: nearly all actives have a fitted effect of over 45% in size; note: potency is the fitted concentration of half-maximal effect). The method in brief: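 Counter screen in the PR-UAS-bla HEK293T wells (2% charcoal-stripped FBS, 16 h compound exposure at 37 C) after the bla read. CellTiter-Glo added, 30 min at room temperature, luminescence read as cell viability.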

Experiment [4] in a line: qHTS assay to identify small molecule antagonists of the TGF-beta/Smad signaling pathway - cell viability counter screen (AID 1346824). Note: nearly all actives have a fitted effect of over 50% in size. In short, it runs like this:
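Cytotoxicity counter-screen run in the same wells as the beta-lactamase Smad reporter read: CellTiter-Glo luminescence after 30 min at room temperature. HEK 293T SBE-bla cells had 5 hr compound exposure at 37 C with TGF-beta1 (0.25 ng/mL stock).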

Experiment [5] is described as follows: qHTS assay to identify small molecule agonists of the TGF-beta/Smad signaling pathway - cell viability counter screen (AID 1346829). Note: top concentration of the series differs between compounds; nearly all actives have a fitted effect of over 45% in size. The method in brief:
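Cytotoxicity counter screen: CellTiter-Glo luminescence (30 min, room temperature) measured in the SBE-bla HEK 293T reporter wells after 5 hr compound treatment at 37 C and the 2 hr substrate step.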

Experiment [6] is described as follows: qHTS assay to identify small molecule agonists of the TGF-beta/Smad signaling pathway (AID 1346859; active = well fitted activation curve with a large enough effect in the signal ratio in the repeat runs, not every such curve was filed as active; the % refers to the signal ratio; note: series mostly up to about 77 µM). In short, it runs like this: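 SBE-bla HEK293T cells plated overnight, then compound exposure for 5 h at 37 C. Beta-lactamase reporter read with LiveBLAzer B/G FRET substrate after 2 h at room temperature, fluorescence at 405 nm excitation, 460/530 nm emission.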

The nature of experiment [7]: Caspase-3/7 induction in HepG2 cells by small molecules, qHTS assay (AID 1346978). Note: nearly all actives have a fitted effect of over 15% in size. The method in brief:
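Caspase-3/7 induction was measured by Caspase-Glo 3/7 luminescence (30 min, room temperature) after a 17 hr compound exposure of wild-type HepG2 cells seeded at 2,000 per well and pre-incubated 5 hr.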

Experiment [8] can be described thus: Caspase-3/7 induction in CHO-K1 cells by small molecules, qHTS cell viability counter screen (AID 1346979). Note: nearly all actives have a fitted effect of over 35% in size. In short, it runs like this: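 Wild-type CHO-K1 cells (1,500/well) treated with compound after 5 h plating; after 16 h at 37C, viability read as CellTiter-Fluor fluorescence following 1 h reagent incubation, in the same wells as the caspase read.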
A short description of experiment [9]: Caspase-3/7 induction in CHO-K1 cells by small molecules, qHTS assay (AID 1346980). Note: nearly all actives have a fitted effect of over 15% in size. In short, it runs like this: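 Luminescent Caspase-Glo 3/7 read (30min, room temperature) quantified apoptosis induction. Cells were wild-type CHO-K1, treated with compound for 17hr at 37 C and 5% CO2.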
The target in experiment [10] is Nuclear receptor subfamily 1 group I member 2 (Rattus norvegicus) (UniProt Q9R1A7). The experiment is described as follows: Rat pregnane X receptor (rPXR) activation by small molecules, qHTS assay (AID 1346983). Note: nearly all actives have a fitted effect of over 20% in size. The note with it: rPXR luciferase reporter cells, One-Glo luminescence, 24 h; max activation: hits give high values. In short, it runs like this:
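Luminescent readout (One-Glo luciferase, 30 min room temperature) followed 24 hr compound treatment at 37 C of rPXR cells plated 2,000 per well and preincubated 5hr; qHTS format with compounds delivered in DMSO.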

Experiment [11] addresses Nuclear receptor subfamily 1 group I member 2 (Homo sapiens) (UniProt O75469). The experiment is described as follows: CYP3A4 induction through human pregnane X receptor (PXR) by small molecules, qHTS assay (AID 1346984). Note: nearly all actives have a fitted effect of over 40% in size. Note: potency is the fitted concentration of half-maximal effect. The method in brief: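 Read-out is luminescence after One-Glo addition, following a 3 hr, 37C incubation with Luciferin-IPA CYP3A4 substrate (3uM final). Before that, compounds were on DPX-2 cells (HepG2 co-transfected with PXR element plus CYP3A4-promoter luciferase) for 24 hr at 37C.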

For experiment [12] the target is unchanged. The experiment is described as follows: Human pregnane X receptor (PXR) activation by small molecules, qHTS assay (AID 1346985). Note: nearly all actives have a fitted effect of over 40% in size. The method in brief: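 DPX-2 cells (HepG2 co-transfected with a PXR response element and a CYP3A4-promoter luciferase construct) were seeded at 2,000 per well, rested 5 hr at 37C, then exposed to DMSO-dissolved compounds for 24 hr. Activation was read as luciferase luminescence.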

Experiment [13] concerns the target Cytochrome P450 2D6 (Homo sapiens) (UniProt P10635). The experiment is described as follows: Cytochrome P450 Family 2 Subfamily D Member 6 (CYP2D6) small molecule antagonists: luciferase reporter qHTS assay (AID 1671196). Note: nearly all actives have a fitted effect of over 50% in size. Note: potency is the fitted concentration of half-maximal effect. The method in brief:
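CYP2D6 activity was followed as luminescence from its luciferin product after a 1 h NADPH-driven reaction at room temperature. Enzyme-substrate mix and compound were pre-incubated for 10 min, and the signal was read 20 min after adding detection reagent.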
(Reporter assays use an easily measured gene product as a stand-in for the process of interest.)

A short description of experiment [14]: qHTS assay to identify small molecule antagonists of the progesterone receptor (PR) signaling pathway - cell viability counter screen (AID 1346798). Note: series mostly up to about 92 µM; nearly all actives have a fitted effect of over 50% in size. In short, it runs like this:
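PR-UAS-bla HEK293T cells, 3,000/well in 2% charcoal-stripped FBS medium, dosed with compounds plus R5020 agonist and incubated 16 h at 37C. Viability then measured in the same wells by CellTiter-Glo luminescence after 30 min at RT.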

Experiment [15] deals with Thyrotropin-releasing hormone receptor (Homo sapiens) (UniProt P34981). The experiment is described as follows: qHTS assay to identify small molecule antagonists of the thyrotropin-releasing hormone receptor (TRHR) signaling pathway (AID 1346877; active = well fitted inhibition curve with a large enough effect in the repeat runs, not every such curve was filed as active; note: series mostly up to about 51 µM). The method in brief:
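Antagonist mode: after a 5 min room-temperature compound exposure, cells were stimulated with 1 nM (final) TRH. Dye-loaded TRHR-HEK293 cells were used, and calcium-dependent fluorescence was followed for 3 min, with 15-point titrations run in triplicate.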

For experiment [16] the target is unchanged. The experiment is described as follows: qHTS assay to identify small molecule agonists of the thyrotropin-releasing hormone receptor (TRHR) signaling pathway (AID 1346891; calls by dose curve; note: series mostly up to about 58 µM). The method in brief:
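HEK293 cells expressing TRHR plated 18 h at 37 C/5% CO2, calcium dye-loaded 2 h at 37 C, then compound added (agonist mode); kinetic calcium fluorescence read 3 min at 1 s intervals; 15 concentrations in triplicate.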

A short description of experiment [17]: Human pregnane X receptor (PXR) small molecule agonists, qHTS cell viability counter screen (AID 1346977). Note: nearly all actives have a fitted effect of over 50% in size. The method in brief: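 PXR-Luc HepG2 cells (2,000/well, 5% charcoal-stripped FBS) preincubated 5 hr, then exposed to compounds 24 hr at 37 C. Viability read in the same wells by CellTiter-Fluor fluorescence, reagent added at 23 hr, 1 hr incubation.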

A short description of experiment [18]: Caspase-3/7 induction in HepG2 cells by small molecules, qHTS cell viability counter screen (AID 1346981). Note: series mostly up to about 92 µM; nearly all actives have a fitted effect of over 30% in size. In short, it runs like this:
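CellTiter-Fluor fluorescence measured viability in the same wells used for Caspase-Glo 3/7. HepG2 (wild type) at 2,000 cells/well were pre-incubated 5 hr, dosed, and given reagent at 16 hr, with 1 hr further at 37C.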

Experiment [19] deals with Nuclear receptor subfamily 1 group I member 2 (Homo sapiens) (UniProt O75469). The experiment is described as follows: Human pregnane X receptor (PXR) small molecule agonists, qHTS assay (AID 1346982). Note: nearly all actives have a fitted effect of over 35% in size. Note: potency is the fitted concentration of half-maximal effect. The method in brief: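 Agonist mode: luminescence from ONE-Glo after 24 h compound exposure at 37C in HepG2 cells carrying hPXR-responsive CYP3A4 luciferase, plated in charcoal-stripped serum medium 5 h beforehand.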
Chain of Nuclear receptor subfamily 1 group I member 2 (Homo sapiens) (O75469 whole entry, looked up): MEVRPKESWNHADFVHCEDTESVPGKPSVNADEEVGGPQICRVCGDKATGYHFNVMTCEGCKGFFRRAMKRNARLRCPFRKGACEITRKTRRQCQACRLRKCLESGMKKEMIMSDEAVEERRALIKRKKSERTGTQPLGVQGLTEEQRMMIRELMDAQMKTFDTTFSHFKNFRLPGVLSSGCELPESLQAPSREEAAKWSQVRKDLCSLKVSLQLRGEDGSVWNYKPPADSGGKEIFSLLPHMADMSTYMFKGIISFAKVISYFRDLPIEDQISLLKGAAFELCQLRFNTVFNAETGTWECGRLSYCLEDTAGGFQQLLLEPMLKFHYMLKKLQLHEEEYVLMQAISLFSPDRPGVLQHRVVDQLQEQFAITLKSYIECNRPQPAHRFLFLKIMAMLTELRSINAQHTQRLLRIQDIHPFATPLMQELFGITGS
% is set by controls: 0 for no effect and ±100 for the full control effect.

Chain of Nuclear receptor subfamily 1 group I member 2 (Rattus norvegicus) (Q9R1A7 whole entry, looked up): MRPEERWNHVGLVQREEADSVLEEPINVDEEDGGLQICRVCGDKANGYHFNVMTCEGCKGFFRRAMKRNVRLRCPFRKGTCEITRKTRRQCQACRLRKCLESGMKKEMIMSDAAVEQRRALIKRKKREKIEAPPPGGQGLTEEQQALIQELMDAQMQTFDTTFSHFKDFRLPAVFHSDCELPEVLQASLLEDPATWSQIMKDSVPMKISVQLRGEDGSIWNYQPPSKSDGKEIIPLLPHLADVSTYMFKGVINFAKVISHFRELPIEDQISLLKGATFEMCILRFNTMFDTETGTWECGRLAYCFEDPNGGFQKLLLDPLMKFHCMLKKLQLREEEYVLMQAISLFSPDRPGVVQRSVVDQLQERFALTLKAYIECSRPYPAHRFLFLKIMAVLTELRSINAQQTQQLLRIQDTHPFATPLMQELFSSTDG
Chain of Cytochrome P450 2D6 (Homo sapiens) (P10635 whole entry, looked up): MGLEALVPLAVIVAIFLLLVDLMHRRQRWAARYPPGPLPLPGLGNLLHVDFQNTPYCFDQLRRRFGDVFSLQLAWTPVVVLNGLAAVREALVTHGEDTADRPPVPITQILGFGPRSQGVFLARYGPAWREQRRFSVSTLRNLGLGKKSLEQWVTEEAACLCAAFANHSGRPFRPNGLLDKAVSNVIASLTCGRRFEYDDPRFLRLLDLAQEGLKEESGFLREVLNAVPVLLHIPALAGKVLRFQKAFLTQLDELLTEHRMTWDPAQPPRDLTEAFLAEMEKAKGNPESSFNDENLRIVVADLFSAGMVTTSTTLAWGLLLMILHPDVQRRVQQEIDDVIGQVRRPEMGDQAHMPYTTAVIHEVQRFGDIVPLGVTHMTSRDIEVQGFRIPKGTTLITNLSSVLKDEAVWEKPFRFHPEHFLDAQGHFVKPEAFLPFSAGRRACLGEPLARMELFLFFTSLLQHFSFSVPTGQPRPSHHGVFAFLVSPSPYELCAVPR
Chain of Progesterone receptor (Homo sapiens) (P06401 whole entry, looked up): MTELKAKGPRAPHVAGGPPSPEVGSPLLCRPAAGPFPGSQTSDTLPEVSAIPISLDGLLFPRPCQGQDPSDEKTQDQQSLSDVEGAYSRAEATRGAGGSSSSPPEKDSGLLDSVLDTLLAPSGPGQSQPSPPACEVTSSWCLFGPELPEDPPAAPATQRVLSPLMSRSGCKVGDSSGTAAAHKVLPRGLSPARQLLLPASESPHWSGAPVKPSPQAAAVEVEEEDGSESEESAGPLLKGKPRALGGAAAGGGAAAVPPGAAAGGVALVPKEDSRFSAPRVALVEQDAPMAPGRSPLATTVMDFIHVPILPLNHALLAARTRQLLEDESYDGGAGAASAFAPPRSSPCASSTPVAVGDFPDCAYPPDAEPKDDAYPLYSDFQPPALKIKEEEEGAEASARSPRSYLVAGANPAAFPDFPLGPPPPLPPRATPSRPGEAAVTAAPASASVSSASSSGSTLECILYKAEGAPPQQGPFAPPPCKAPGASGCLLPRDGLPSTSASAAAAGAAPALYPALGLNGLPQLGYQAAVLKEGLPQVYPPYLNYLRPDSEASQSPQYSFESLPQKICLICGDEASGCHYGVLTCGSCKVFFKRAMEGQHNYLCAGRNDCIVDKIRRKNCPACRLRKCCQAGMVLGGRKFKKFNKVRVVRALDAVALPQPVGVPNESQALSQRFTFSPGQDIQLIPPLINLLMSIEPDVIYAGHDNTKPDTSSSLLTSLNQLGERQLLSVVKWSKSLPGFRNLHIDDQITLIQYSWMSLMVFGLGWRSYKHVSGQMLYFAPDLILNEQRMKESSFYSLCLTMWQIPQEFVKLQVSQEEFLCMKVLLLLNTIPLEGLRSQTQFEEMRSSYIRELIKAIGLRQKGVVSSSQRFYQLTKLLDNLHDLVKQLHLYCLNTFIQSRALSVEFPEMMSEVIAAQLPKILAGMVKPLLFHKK
Chain of Thyrotropin-releasing hormone receptor (Homo sapiens) (P34981 whole entry, looked up): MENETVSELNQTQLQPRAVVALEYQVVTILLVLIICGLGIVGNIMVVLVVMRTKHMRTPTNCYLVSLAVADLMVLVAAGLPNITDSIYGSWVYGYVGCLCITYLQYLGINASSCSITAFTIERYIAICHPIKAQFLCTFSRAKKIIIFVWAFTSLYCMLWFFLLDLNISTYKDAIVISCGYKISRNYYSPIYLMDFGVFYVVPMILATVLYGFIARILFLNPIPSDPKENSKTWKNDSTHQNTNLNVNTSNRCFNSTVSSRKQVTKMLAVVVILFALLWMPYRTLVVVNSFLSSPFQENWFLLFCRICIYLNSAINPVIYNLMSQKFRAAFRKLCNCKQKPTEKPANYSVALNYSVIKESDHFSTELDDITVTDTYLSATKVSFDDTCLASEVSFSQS

As for `CN1CCC(=C2c3ccccc3CCc3sccc32)CC1`, the Potency entry in experiment [1], in [4], in [5], in [8], in experiment [9] and in experiment [12] was “inactive” each time. The call in [2], in experiment [6] and in experiment [7] was inactive. Also, the Potency is 15 µM (active) in experiment [3], 28.2 µM (active) in experiment [11] and 1.23 µM (active) in [13]. In experiment [10], the max activation was 0.0937%.

In the case of `CCCCOC(=O)/C=C\C(=O)OCCCC`, the Potency result in [1], in experiment [14], in experiment [4], in [5], in experiment [16] and in experiment [17] was “inactive” each time. The Potency result in experiment [8], in [9], in experiment [18], in [19] and in experiment [13] was “inactive” in each case. In addition, the call in experiment [2], in experiment [6], in experiment [15] and in experiment [7] was inactive.

Regarding `Nc1nc(N)c2nc(CNc3ccc(C(=O)N[C@@H](CCC(=O)O)C(=O)O)cc3)cnc2n1`, the Potency result in experiment [1], in [14], in experiment [3], in [16], in experiment [17] and in [8] was “inactive” throughout. Further, the Potency entry in experiment [9] was “inactive”. For the same compound, the outcome in experiment [2], in experiment [15] and in experiment [7] was inactive.

On to `O=C(c1ccc(O)cc1)c1ccc(O)cc1`, for which the Potency result in [1], in experiment [4], in [5], in experiment [16], in experiment [17] and in experiment [8] was “inactive” each time. In addition, the Potency result in experiment [9] is “inactive”. Besides, the compound was classed as inactive in experiment [2], in [6], in experiment [15] and in [7]. Further, the Potency in experiment [19] was 54.5 µM (active).

For the compound `CCN(CC)CCNC(C(=O)OCCC(C)C)c1ccccc1` (stereo unspecified), the Potency result in experiment [1], in experiment [14], in experiment [4], in experiment [5], in experiment [16] and in experiment [8] was “inactive” throughout. In addition, the Potency entry in experiment [9] and in experiment [18] was “inactive” in each case. In addition, the compound was classed as inactive in experiment [2], in experiment [6], in [15] and in [7]. In addition, the max activation in experiment [10] was -0.588%. The Potency in experiment [13] was 1.74 µM (active).

Turning to `CC(=O)N(O)CCCCCNC(=O)CCC(=O)N(O)CCCCCNC(=O)CCC(=O)N(O)CCCCCN`, the Potency entry in experiment [1], in experiment [3], in experiment [4], in experiment [5], in [16] and in [17] was “inactive” in each case. Moreover, the Potency result in [8], in [9], in experiment [19], in experiment [11] and in experiment [12] was “inactive” throughout. The compound was called inactive in experiment [2], in experiment [6], in experiment [15] and in experiment [7]. In addition, the max activation in experiment [10] is -2.68%.

Turning to `CCCCc1cc2ccccc2c(OCCN(C)C)n1`, the Potency entry in experiment [1], in experiment [3], in experiment [4], in [5], in experiment [16] and in experiment [8] was “inactive” each time. Also, the Potency entry in [9], in [18], in experiment [19], in experiment [11] and in [12] was “inactive” throughout. Moreover, the outcome in [2], in experiment [6] and in [15] was inactive. Besides, the max activation in experiment [10] was 6.03%. In [13], the Potency was 4.36 µM (active).

Regarding `C=C(C)C(=O)OC(C)C`, the Potency result in experiment [1], in experiment [3], in experiment [4], in experiment [5], in [16] and in experiment [17] was “inactive” throughout. Also, the Potency entry in experiment [8], in experiment [9], in experiment [18], in experiment [19] and in experiment [13] was “inactive” in each case. Also, the outcome in [2], in experiment [6], in experiment [15] and in experiment [7] was inactive.
